Compounds with a hit are over-represented: about 6.9% of the library has one in this group of screens.
Vif-A3G inh: blocks the Vif interaction with human APOBEC3G; Q9HC16; HeLa A3G-eYFP + Vif (tagged APOBEC3G with the HIV-1 protein that degrades it), YFP fluorescence, overnight; 410,000 tested, 0.076% active; Potency, µM (series often up to 46.1 µM), for inactives: at the highest dose activity, negative = active, actives largely listed as inhibitors; further: potency means the concentration at half of the fitted maximal effect; on the % scale 0 is the no-effect control and ±100 the full control effect; nearly all actives have a fitted effect of over 60% in size
Target sequence (Q9HC16 whole entry, looked up): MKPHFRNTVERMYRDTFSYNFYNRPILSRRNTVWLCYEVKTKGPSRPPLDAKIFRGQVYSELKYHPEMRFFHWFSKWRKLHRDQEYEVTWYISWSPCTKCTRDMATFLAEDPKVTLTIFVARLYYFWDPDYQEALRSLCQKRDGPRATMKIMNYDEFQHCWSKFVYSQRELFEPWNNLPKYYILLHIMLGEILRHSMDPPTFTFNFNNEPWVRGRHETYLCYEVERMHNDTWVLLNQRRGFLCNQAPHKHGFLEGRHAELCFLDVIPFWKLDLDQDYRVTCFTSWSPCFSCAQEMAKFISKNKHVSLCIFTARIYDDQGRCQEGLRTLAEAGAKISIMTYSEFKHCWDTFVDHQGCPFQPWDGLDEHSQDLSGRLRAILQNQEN
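Read-out is eYFP fluorescence (Ex 488/Em 500-530) from Vif-expressing HeLa A3G-eYFP cells; more signal means A3G escaped Vif-mediated degradation. Cells plated overnight, compound pinned in, incubated overnight at 37 deg C.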
MCF10A rereplic: inducers of DNA re-replication in MCF 10A breast cells; Potency, µM (series often up to 46.1 µM), inactives show at the top dose activity, positive = re-replication, actives largely listed as activators; 350,000 tested, 2.9% active; MCF 10A DNA re-replication, Hoechst nuclear intensity, 48 h; AID 624296; further: potency means the concentration at half of the fitted maximal effect; % of control where 0% means no effect; nearly all actives have a fitted effect of over 50% in size
IL-1B inflam inh: inflammasome signaling inhibition, IL-1 beta readout | THP-1 LPS/ATP IL-1B secretion, AlphaLISA, 16 h; hits give low values | activity change, % at 57.5 µM | 360,000 tested, 4.7% active | AID 743279; in the data active means activity change below about -50%; inconclusive means mostly about -30% to -49%; further: on the % scale 0 is the no-effect control and ±100 the full control effect
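Secreted IL-1B measured by AlphaLISA bead assay after 16 h compound exposure of THP-1 cells; compounds (final up to 57.5 uM) added 1 h before LPS (250 ng/mL) and ATP (1.25 mM) stimulation; lower signal means less secretion.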
Vif-A3F inh: inhibitors of Vif-A3F interaction; 390,000 tested, 0.2% active; HeLa A3F-eYFP + Vif (tagged APOBEC3F with the HIV-1 protein that degrades it), YFP fluorescence increase; Potency, µM (doses to about 46.1 µM), for inactives: at the top dose activity, negative = active; AID 602313; further: potency means the concentration at half of the fitted maximal effect; % of control where 0% means no effect; nearly all actives have a fitted effect of over 65% in size
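HeLa cells stably expressing Vif plus C-terminally eYFP-tagged A3F were seeded, incubated overnight at 37 deg C, dosed with compound, incubated overnight again at 37 deg C. Yellow fluorescence (Ex 488/Em 500-530) reported blocked Vif-mediated A3F-eYFP degradation.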
SW480 rereplic: inducers of DNA re-replication in SW480 colon cancer cells; SW480 DNA re-replication, Hoechst DNA content imaging, 48 h; Potency, µM (titrated, usually from 46.1 µM), without a hit: top-dose re-replication activation, hits mostly activators; 340,000 tested, 1.8% active; further: potency means the concentration at half of the fitted maximal effect; % of control where 0% means no effect; nearly all actives have a fitted effect of over 55% in size
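Per well, 250 cells were exposed to pinned compound for 48 hr. Nuclear DNA was visualised with Hoechst (40 min, 37 C) and total object intensity recorded by fluorescence scanning.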
Giardia killer: kills Giardia lamblia. 340,000 tested, 0.15% active. Giardia lamblia trophozoite viability. AID 540267. activity change, % at 7.66 µM, hits read low; in the data active means activity change below about -80%; inconclusive means between about -30% and that limit;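 further: parasites exposed to compound for two days anaerobically before the ATP read; on the % scale 0 is the no-effect control and ±100 the full control effect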
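Compounds were tested on trophozoites seeded at 100 cells/well and held 48 hrs at 37 deg C anaerobically. An ATP-based luminescent kit measured the remaining live cells.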
Starred values were filed as active, the others as inactive; i = inactive; ? = inconclusive; / = no result given. Unless noted, the call rests on the fitted dose curve; in most records, active means well fitted curve in the direction sought with a large enough effect; inconclusive means small, poorly fitted or top-dose-only effect, or another doubt; inactive means no such curve, though single readings can be large; an effect the other way counts as inactive or inconclusive.

SMILES | Vif-A3G inh | MCF10A rereplic | IL-1B inflam inh | Vif-A3F inh | SW480 rereplic | Giardia killer
Cc1cc(C)c2nc(N3CCC(C(=O)N4CCCC4)CC3)sc2c1 | -5% | -1% | -14 | -2% | 18% | 11
Cc1ccc(C(=O)Nc2nnc(CC(=O)N/N=C/c3ccc(O)c(O)c3)s2)cc1 | 0% | 27% | -7 | -5% | -10% | -24
O=C(NCCc1ccc(Cl)cc1)c1cccn1-c1nnc(N2CCCC2)s1 | 2% | / | / | 0% | / | /
COc1ccc(C(C(=O)NCc2ccccc2)N(C(=O)Cn2nnc3ccccc32)c2ccc(OC)cc2)cc1 (configuration not stated) | -3% | / | / | 2% | / | /
CNS(=O)(=O)c1cc(-c2nn3c(C)nnc3c3ccccc23)ccc1C | -7% | / | / | -23% | / | /
CCCc1[nH]nc2c1C(c1ccccc1OCC)C(C#N)=C(N)O2 (configuration not stated) | -26% | 1% | ? | -8% | 4% | 6
CN(c1ccccc1)S(=O)(=O)c1ccc(C(=O)NCc2ccc(F)cc2)cc1 | -4% | 2% | -51* | -4% | ? | -9
C#CCSc1nccc(-c2nn(-c3ccc(C)cc3)ccc2=O)n1 | ? | ? | 71 | / | 35% | 2
Oc1ccccc1C1SC(c2ccccc2O)SC(c2ccccc2O)S1 (configuration not stated) | 6% | 6.5µM* | -89* | ? | ? | -29
CCOCCCNC(=O)c1cc(Cl)c(NC(=O)C2=C(C)OCCS2)cc1OC | -7% | 2% | -18 | -5% | -3% | -17
CCC(C)n1c(=N)c(C(=O)NCc2ccco2)cc2c(=O)n3cc(C)ccc3nc21 (configuration not stated) | 0% | / | / | -17% | / | /
COc1ccc(OCC(O)Cn2c(=N)n(CCN3CCCCC3)c3ccccc32)cc1 (configuration not stated) | -6% | 26µM* | -57* | -6% | ? | -13
CSC(=S)NCc1cccnc1 | ? | 3.3µM* | -63* | 1% | 3.7µM* | 24
CN1CCN(CC(O)COc2ccc(Cl)cc2)CC1 (configuration not stated) | 0% | 6% | 13 | -7% | -2% | 16
CC(C)(C)OC(=O)NS(=O)(=O)NOCc1ccccc1 | 4% | / | / | / | / | /
S=P(N1CC1)(N1CC1)N1CC1 | -1% | ? | 20 | 7% | 2.1µM* | 22
CC(C)CCNC(=O)c1ccc(Cn2c(SCC(N)=O)nc3ccccc3c2=O)cc1 | -5% | / | / | -1% | / | /
O=C(Oc1coc(CSc2ncccn2)cc1=O)c1cccc([N+](=O)[O-])c1 | 0% | -2% | 56 | -16% | -7% | 15
O=Cc1c[nH]c2ccccc12 | 1% | / | / | / | / | 19
CCCOc1ccc(CCCN=C(N)N)cc1Cl | 1% | ? | -90* | -1% | 21% | 4
COc1ccc(/C=N/NC(=O)CCSc2nc3ccccc3s2)cc1OC | -23% | ? | -20 | 1% | ? | -7
COc1ccc(-c2ccnc(-c3ccc(O)cc3)n2)cc1 | ? | 2.1µM* | 0 | -11% | 8.2µM* | -2
COc1cccc(CCNC(=O)c2cc(COc3cccc(OC)c3)on2)c1 | -1% | / | -1 | -4% | / | /
O=C(COC(=O)c1cc([N+](=O)[O-])ccc1NCc1ccccc1Cl)NCC(F)(F)F | 0% | 21µM* | 10 | 12% | 0% | 17
Cc1cccc(/C=C/c2nc3ccccc3c(=O)[nH]2)c1 | -14% | 8.2µM* | 3 | -12% | 5.2µM* | 1
SMILES | Vif-A3G inh | MCF10A rereplic | IL-1B inflam inh | Vif-A3F inh | SW480 rereplic | Giardia killer
NNC(=O)c1oc2nc(-c3ccccc3)cc(-c3ccccc3)c2c1N | -7% | 18µM* | 24 | ? | ? | 16
CC1(C(=O)NCc2ccc(C(F)(F)F)cc2)CCN1Cc1ccc(-c2ccccc2)o1 (configuration not stated) | -7% | / | -54* | / | / | /
O=C(CSc1ncn[nH]1)N1N=C2/C(=C/c3ccco3)CCCC2C1c1ccco1 (configuration not stated) | -6% | 9% | -60* | -4% | 22% | 6
O=C(CSc1cccc2cccnc12)Nc1cccc(S(=O)(=O)N2CCOCC2)c1 | 0% | ? | 14 | -4% | 1% | 2
Fc1ccc(C2CCNCC2COc2ccc3c(c2)OCO3)cc1 (configuration not stated) | 2% | ? | -97* | -3% | ? | 8
COc1ccc(C2c3c(ncn(CCCN4CCOCC4)c3=N)Oc3ccc4ccccc4c32)cc1OC (configuration not stated) | -27% | 14% | 0 | -13% | 18µM* | 3
CCc1ccc(NC(=O)CSC2=Nc3ccccc3C3=NC(CCC(=O)NCc4ccccc4OC)C(=O)N23)cc1 (configuration not stated) | 3% | / | / | -16% | / | /
C[C@@H](C(=O)NCC1CC1)[C@@H]1C[C@@]1(C)[C@@H](NC(=O)OCc1ccccc1)c1ccccc1 | -5% | 8% | -1 | 4% | ? | 4
CSc1ccc(CNCCCN(C)C)cc1 | 4% | 0% | -54* | -4% | -2% | 38
COc1ccc([C@H]2C[C@H](O)[C@@H](n3cc(-c4ccc(F)cc4)nn3)CN2Cc2cccs2)cc1 | ? | / | -61* | -4% | / | /
COc1ccccc1NCc1cccn1-c1nnc(N2CCOCC2)s1 | -3% | / | / | 1% | / | /
CCN(CC)CCN(C(=O)c1ccc([N+](=O)[O-])cc1)c1nc2c(OC)cccc2s1 | 9% | -5% | 14 | 5% | -14% | -29
C=C(C)CN(CC)c1nc(N)c2c(N)nc3c(c2c1C#N)CC(=O)N3C12CC3CC(CC(C3)C1)C2 | 1% | 24% | -60* | 1% | ? | 4
CN1C(=O)c2ccccc2Sc2ccc(NC(=O)N3CCN(c4cccc(Cl)c4)CC3)cc21 | 4% | / | / | 5% | / | /
O=C(CSc1nc(C2CC2)nc2sc3c(c12)CCCC3)NCc1ccco1 | -1% | 16µM* | 0 | -1% | 1% | 3
COc1ccc(C(=O)c2cnc3ccccc3c2-c2ccccc2)cc1 | 3% | 18µM* | 28 | 5% | ? | 9
O=c1c2ccccc2c(=O)n(-c2ccccc2)n1CCCCBr | 1% | 7.3µM* | -9 | -23% | -2% | -2
O=C(N(c1ccccc1)c1ccccc1)N(c1ccccc1)c1ccccc1 | -9% | ? | -23 | -4% | ? | 9
Cc1cc(N2CCN(C(=O)Nc3ccc(F)cc3F)CC2)c2ccccc2n1 | 0% | 9% | -14 | 9% | -5% | -5
Cc1ccc(NC(=S)Nc2ccc(C(C)C)cc2)cc1S(=O)(=O)N1CCCCCC1 | 4% | ? | -89* | 1% | ? | -5
